For 30 sequences, sensor-assay potency score (higher = more potent) results are on record in the OligoGym collection.

Among the targets are GNAT1; GNLY; GOLGA1; GNAQ; GPIHBP1; GPR3; GPR20; GPR35.
Experiment in all cases: pooled miR-30 sensor sort-seq; sequence = guide strand
Common to all, as to settings: shRNA
Further: reference of the scale not given here.

The sequence TCCTTGATGATGATGTCGGTGA yielded a sensor-assay potency score (higher = more potent) with GNAT1 of -1.08.
Consider TTGGACTATCGTCAGACAGGTC, for which the sensor-assay potency score (higher = more potent) in the assay with GNLY was -0.895.
For the sequence TTCGAAGAGCTCATTATCGGGT, the sensor-assay potency score (higher = more potent) with GOLGA1 turned out to be 0.0609.
The sequence TTGAGTGTGTCCATGGCTCTGA displayed a sensor-assay potency score (higher = more potent) with GNAQ of 0.188.
With ACTATCGTCAGACAGGTCCTGT, the sensor-assay potency score (higher = more potent) with GNLY was -0.334.
TAATCTTCATCTGCTTGACGAT came in with a sensor-assay potency score (higher = more potent) in the assay with GNAT1 of -0.376.
Turning to ATAATTGATATTCTCGTCGTCT, the sensor-assay potency score (higher = more potent) with GNAQ stood at 0.0326.
For TGCACCTTGATGTAGTTGCCGG, the sensor-assay potency score (higher = more potent) with GNAT1 is -1.2.
In the assay with GOLGA1, TTAAGTCTGATGACATCTGATT yielded a sensor-assay potency score (higher = more potent) of -1.11.
On to TCTAAGCACATCTTGTTGCGTA, for which the sensor-assay potency score (higher = more potent) with GNAQ came out at 0.35.
For TTTCTCCTCATCACGCAGGTGG, the sensor-assay potency score (higher = more potent) with GNLY is -0.588.
Consider TAGTCCGGGAAACAGATGCTGA, for which, in the assay with GNAT1, the sensor-assay potency score (higher = more potent) is -1.24.
The sequence TTGGTCAACAGGTCACCCTGGG returned a sensor-assay potency score (higher = more potent) in the assay with GNLY of -0.135.
As to TTGTGCATGAGCCTTATTGTGC, the sensor-assay potency score (higher = more potent) with GNAQ is -1.26.
For TAGCGGTGGTTGCAGATGCTGT, in the assay with GNAT1, the sensor-assay potency score (higher = more potent) was -1.65.
Sequence TCGTCTATCATAGCATTCCTGG came in with a sensor-assay potency score (higher = more potent) in the assay with GNAQ of -1.02.
In turn, TTGCCAGGTCGTAGTACTCAGG gave a sensor-assay potency score (higher = more potent) with GNLY of -1.35.
In the assay with GOLGA1, TATGGTCTTATTTTTCTCCAGA returned a sensor-assay potency score (higher = more potent) of -0.384.
Sequence TTCGTCGTCCTCCACTAGCACC came in with a sensor-assay potency score (higher = more potent) with GNAT1 of -1.74.
The sequence TATAGTAGTGAAGAACTTCAGC returned a sensor-assay potency score (higher = more potent) in the assay with GOLGA1 of -0.313.
TTGGGTCCATCGTAGTCCGGGA: the sensor-assay potency score (higher = more potent) with GNAT1 is -0.616.
Turning to TTTGGTCAACAGGTCACCCTGG, in the assay with GNLY, the sensor-assay potency score (higher = more potent) amounted to 0.282.
The same measure, in the same setting: to TTGGAAACACTTCTCTGGGTGG belongs -0.134.
TGTTGGTCTCCTCCTCTTCAAC: the sensor-assay potency score (higher = more potent) in the assay with GPIHBP1 was -1.59.
On to TAGAACTCCAGAACCAGCTGGG, for which the sensor-assay potency score (higher = more potent) with GPR3 is 0.254.
Sequence ATGGTGTAGATGACTGAGGGTG showed a sensor-assay potency score (higher = more potent) in the assay with GPR20 of -1.26.
Take ATGGAGTTGAAATTGTGCCGGG: in the assay with GPR35, the sensor-assay potency score (higher = more potent) is -0.394.
In the assay with GPR20, TAGATCGGTCACCACCAGGTTG registered a sensor-assay potency score (higher = more potent) of -0.8.
On the same count and under the same terms, for TAGACCACGAGGCTCGTGTGGT the value was -1.11.
As for TAGCTCAGAAATTCAAACGTAA, the sensor-assay potency score (higher = more potent) with GPR3 was 0.128.
